# According to PubChem BioAssay (NCI):
# Compounds without any hit were thinned out: in the full panel of roughly 79,000, 15% have a hit. A number with no mark means an inactive call. Active and inactive are the calls of the source. Cut-off read from the data, not from the text of the source: active = growth inhibition above about 70%; inactive = the rest.
# Columns and labels:
# [1] = NCI Yeast Anticancer Drug Screen. Data for the rad50 strain (AID 155);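 note: 0% = growth of vehicle-only cultures of the same strain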; settings: S. cerevisiae rad50 strain growth inhibition, stronger effect = higher value
# Summary of the method: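 Genetically altered yeast (DNA repair pathway); compound treatment; growth inhibition vs vehicle ctrl.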
# [2] = NCI Yeast Anticancer Drug Screen. Data for the mec2-1 strain (AID 157); settings: S. cerevisiae mec2-1 strain, stronger effect = higher value
# Summary of the method: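 Strain: mec2-1 (DNA repair/cell cycle alteration). Compound exposure, then growth measured; inhibition expressed relative to vehicle.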
# [3] = NCI Yeast Anticancer Drug Screen. Data for the sgs1 mgt1 strain (AID 161);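 note: 0% = growth of cultures given vehicle only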; settings: S. cerevisiae sgs1 mgt1 strain, stronger effect = higher value
# Summary of the method: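 Test agents were incubated with a DNA-repair-mutant yeast strain. Growth was then read and compared against vehicle-treated controls.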
# [4] = NCI Yeast Anticancer Drug Screen. Data for the cln2 rad14 strain (AID 165);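 note: 0% = growth equal to vehicle treated cultures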; settings: S. cerevisiae cln2 rad14 strain, stronger effect = higher value
# Summary of the method: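 Compounds are applied to the cln2 rad14 yeast strain, and growth is then compared with that of vehicle-treated cultures to give inhibition.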
# [5] = NCI Yeast Anticancer Drug Screen. Data for the bub3 strain (AID 167); settings: S. cerevisiae bub3 mutant strain, stronger effect = higher value
# Summary of the method: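 Yeast carrying a defined mutation is treated with each compound, and growth is compared with that of vehicle-exposed cells to give inhibition.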
# [6] = NCI Yeast Anticancer Drug Screen. Data for the mlh1 rad18 strain (AID 175); settings: S. cerevisiae mlh1 rad18 strain growth inhibition, stronger effect = higher value
# Summary of the method: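 Read-out is yeast growth inhibition, calculated against vehicle-only controls. The compound was applied to a strain engineered with DNA damage repair alterations.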
# [7] = at 5.0 µM (retest, dose inferred, filed as 0.5)
# [8] = at 50.0 µM (retest, dose inferred, filed as 5.0)
SMILES,"growth inhibition [1, 7]","growth inhibition [1, 8]",growth inhibition ([1]; at 50.0 µM),"growth inhibition [2, 7]","growth inhibition [2, 8]",growth inhibition ([2]; at 50.0 µM),"growth inhibition [3, 7]","growth inhibition [3, 8]",growth inhibition ([3]; at 50.0 µM),"growth inhibition [4, 7]","growth inhibition [4, 8]",growth inhibition ([4]; at 50.0 µM),"growth inhibition [5, 7]","growth inhibition [5, 8]",growth inhibition ([5]; at 50.0 µM),"growth inhibition [6, 7]","growth inhibition [6, 8]",growth inhibition ([6]; at 50.0 µM)
CN(C)CCC(/C=C/c1ccccc1)=N\Nc1ccc(Cl)c(Cl)c1,98% (active),96% (active),99.7% (active),99% (active),98% (active),99.6% (active),99% (active),98% (active),99.5% (active),75% (active),95% (active),98% (active),95% (active),97% (active),99.3% (active),98% (active),97% (active),99.5% (active)
CN(C)c1cc2nc3ccccc3nc2cc1O,2%,46%,62.9%,-1%,53%,15.6%,-1%,26%,34.6%,-7%,34%,45.8%,-3%,59%,94.5% (active),7%,76% (active),81.9% (active)
Cc1cc2c(cc1Cl)Sc1nnc(C)n1S2(=O)=O,18%,81% (active),74.8% (active),14%,59%,71% (active),3%,34%,62.2%,17%,34%,48.8%,-12%,85% (active),84.3% (active),9%,75% (active),75.6% (active)
S=C1Nc2cnc3ccccc3c2SC1c1ccccc1 (centres undefined),-5%,98% (active),87% (active),7%,98% (active),92% (active),-15%,98% (active),87.8% (active),-9%,98% (active),90.3% (active),-8%,98% (active),90.8% (active),4%,98% (active),85.3% (active)
CC(CO)(Nc1ccc([N+](=O)[O-])cc1[N+](=O)[O-])C(=O)O (centres undefined),21%,99% (active),97.1% (active),14%,99% (active),99% (active),10%,-22%,98.1% (active),1%,99% (active),70.1% (active),1%,99% (active),95% (active),6%,99% (active),97.5% (active)
CCCCN(CCC=C1c2ccccc2Oc2ccccc21)CCCC,7%,99% (active),99.7% (active),4%,99% (active),99.7% (active),9%,99% (active),99.7% (active),4%,99% (active),99% (active),6%,99% (active),11.7%,5%,99% (active),99.6% (active)
CNC(=S)N/N=C/c1nccc(-c2ccccc2)c1C,4%,93% (active),23.8%,-2%,96% (active),48.9%,3%,96% (active),41.8%,-9%,94% (active),39.1%,2%,94% (active),-2.75%,-3%,93% (active),74.7% (active)
COC(=O)c1ccc(/C=C/C2=CC(=O)C=CC2=O)cc1,30%,44%,29.6%,27%,41%,36.5%,27%,57%,78.2% (active),18%,28%,58.9%,37%,57%,75.3% (active),29%,57%,84.1% (active)
C(C#Cc1ccccc1)#CCc1ccccc1,2%,17%,19%,7%,16%,28.9%,1%,39%,54.6%,1%,7%,6.5%,1%,13%,47.2%,-1%,21%,74.1% (active)
Cc1ccc(N=NC(C(=O)c2ccccc2)C(=O)c2ccccc2)cc1,7%,94% (active),93% (active),-3%,97% (active),93.3% (active),14%,92% (active),91.3% (active),7%,94% (active),87.9% (active),-3%,95% (active),93.1% (active),-2%,95% (active),92.5% (active)
CCC(CC)COC(=O)c1ccc(O)c(O)c1,-6%,91% (active),98.8% (active),-5%,72% (active),99.2% (active),-2%,91% (active),48.1%,-14%,98% (active),99.1% (active),1%,99% (active),99.1% (active),-6%,99% (active),98.9% (active)
CC(C)CC(NC(=O)COc1c(Cl)cc(Cl)c(Cl)c1Cl)C(=O)O (centres undefined),0%,8%,13%,-1%,39%,-8.6%,-1%,12%,-32.6%,4%,19%,3.35%,5%,10%,1%,-2%,12%,25.9%
CCOCCC(=O)NNc1ccccc1,7%,43%,26.2%,0%,36%,6%,6%,41%,42.2%,5%,56%,56.8%,8%,83% (active),42.9%,19%,80% (active),58%
CCCCCCCC1SCC(=O)N1c1nncs1 (centres undefined),-11%,96% (active),-10.8%,0%,65%,-20.4%,0%,95% (active),1.45%,-5%,80% (active),3.1%,19%,95% (active),2.9%,-10%,73% (active),5.7%
Clc1ccc(CN2CCCN(Cc3ccc(Cl)cc3)C2C2CCC=CO2)cc1 (centres undefined),4%,19%,66.1%,-18%,17%,24.5%,-17%,42%,72.6% (active),-4%,7%,46.9%,6%,17%,56.3%,-14%,36%,45%
Cc1cc(NS(=O)(=O)c2ccc(Nc3c4ccccc4nc4c(C(=O)NC(CO)(CO)CO)cccc34)cc2)no1,-1%,17%,75.2% (active),-5%,-10%,23.9%,-1%,-3%,-1.6%,-21%,17%,71.5% (active),0%,-6%,6.25%,-2%,19%,74% (active)
C[N+](C)(C)CCC(=O)c1ccco1,7%,99% (active),99.5% (active),16%,100% (active),99.7% (active),10%,99% (active),99.5% (active),8%,99% (active),96% (active),7%,99% (active),99.7% (active),4%,99% (active),99.2% (active)
Cc1ccc(O)c(Cc2ccccc2Cl)c1,-2%,99% (active),99.3% (active),-7%,99% (active),99.3% (active),-4%,98% (active),99.5% (active),-19%,99% (active),99% (active),-13%,99% (active),92.7% (active),-5%,99% (active),99% (active)
